# About 760 (36%) of roughly 2,100 compounds were called active.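 The calls were made as follows: active = thallium-flux fluorescence traces judged by eye to show enhanced or reduced glutamate response, manual score 1 or -1, so both directions (some results past the limit were not filed as active); inactive = the rest, including fluorescent or raised-baseline compounds.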 Not all results are given here.
# Assay: non-GIRK thallium flux modulation in mGlu8 cells, confirmation, counter-screen for GIRK activator project, cell-based, HEK-293 rmGlu8, no GIRK (AID 623868);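 also: extra codes mark interference with 3 for fluorescent and 4 for baseline rise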
# Conditions: thallium flux fluorescence, at 10 µM, actives lie on both sides, codes: 1 enhancer, -1 blocker, 0 none, thallium stimulus containing EC20 glutamate
row,Compound,manual score
1,Cc1ccc(N=C2CCCN2Cc2ccccc2)c(C#N)c1,-1 (active)
2,Cc1ccccc1CNS(=O)(=O)c1ccc2c(c1)OCCO2,0 (inactive)
3,CCC(C)c1ccc(NC(=S)Nc2ccc(OC)c(OC)c2)cc1 (stereo not drawn),0 (inactive)
4,Cc1ccccc1C(=O)NNC(=S)NC(=O)c1ccccc1,1 (active)
5,CCN(CC)c1ccc(C(=O)NC(=S)N2CCN(Cc3ccc4c(c3)OCO4)CC2)cc1,1 (active)
6,COc1ccc(S(=O)(=O)N(CCc2ccccc2)CC(=O)O)cc1,0 (inactive)
7,Cc1ccc2c(c1)N(CC(=O)N(Cc1ccccn1)Cc1ccco1)C(=O)C(C(C)C)O2 (stereo not drawn),0 (inactive)
8,Cc1[nH]n(-c2cccc3ccccc23)c(=O)c1/C=N/c1sc2c(c1C#N)CCC2,1 (active)
9,COCCCN(C(=S)Nc1cccc(Cl)c1)C(C)c1ccncc1 (stereo not drawn),0 (inactive)
10,Cc1cccc(OCC(=O)NC(=S)N2CCCc3ccccc32)c1,1 (active)
11,COc1ccc(NC(=O)Nc2ccccc2C(=O)N2CCCC2)cc1,0 (inactive)
12,CCc1ccc(/C=c2\s/c(=C\C(=O)C(C)(C)C)[nH]c2=O)cc1,0 (inactive)
13,CCOC(=O)c1c(NC(=S)NC)sc2c1CC(C)(C)SC2,1 (active)
14,O=C(COc1ccccc1)NNC(=S)NC(=O)c1ccc(Cl)cc1Cl,1 (active)
15,COC(=O)c1cccc(NC(=S)Nc2cccc(Cl)c2Cl)c1,1 (active)
16,O=C(C1CCN(S(=O)(=O)c2cccc3cccnc23)CC1)N1CC=C(c2ccccc2)CC1,-1 (active)
17,CCc1ccc2c(c1)c(N=NC1=NC(=O)CS1)c(O)n2CC,1 (active)
18,CC(C)c1ccc(-c2noc(C3CCCN(S(C)(=O)=O)C3)n2)cc1 (stereo not drawn),0 (inactive)
19,CN1CCN(C(=O)c2sc(=S)n(-c3ccccc3)c2N)CC1,0 (inactive)
20,Cc1cccc(OCC(O)Cn2c(=N)n(CCN3CCCCC3)c3ccccc32)c1 (stereo not drawn),0 (inactive)
21,Cc1cccc(C)c1NC(=S)NC(=O)c1ccccc1F,1 (active)
22,CCNC(=S)Nc1scc(-c2ccccc2)c1C(=O)OCC,1 (active)
23,O=C(COc1ccc(Br)cc1Cl)NC(=S)N1CCc2ccccc21,0 (inactive)
24,O=C(NN=C1c2ccccc2-c2ccccc21)c1cccc(Br)c1,1 (active)
25,COc1ccc(OC)c(NC(=O)C2CC(=O)N(c3ccc(Br)cc3)C2)c1 (stereo not drawn),0 (inactive)
26,CCCCn1c(=N)n(CC(O)COc2cccc(C)c2)c2ccccc21 (stereo not drawn),0 (inactive)
27,C=CCOn1c(=O)c(-c2cccs2)[n+]([O-])c2ccccc21,3 (inactive)

row,Compound,manual score
1,CN(C)/C=C/C(=O)/C=C/c1cn(-c2ncc(C(F)(F)F)cc2Cl)c2ccccc12,0 (inactive)
2,c1ccc2c(Nc3nnc(-c4ccncc4)s3)cccc2c1,0 (inactive)
3,Clc1cccc(-c2ccc(/C=N/n3cnnc3)o2)c1Cl,0 (inactive)
4,C=C(C)C1CC=C(C)/C(=N/NC(=O)COc2ccc(C)cc2)C1 (stereo not drawn),0 (inactive)
5,CCN(CC)c1ccc(NC(=O)c2nc3nc(C)cc(C(F)F)n3n2)cc1,0 (inactive)
6,Fc1cc(Br)ccc1NC(=S)NCCc1ccccc1,0 (inactive)
7,Cc1ccccc1CNC(=O)Nc1cccs1,0 (inactive)
8,COc1ccc(Cn2c(=S)[nH]c3ccsc3c2=O)cc1,1 (active)
9,COc1cc(NC(=O)CCn2c(=O)[nH]c3ccsc3c2=O)cc(OC)c1,0 (inactive)
10,Cc1sc2ncnc(SCc3ccco3)c2c1C,0 (inactive)
11,CC1=NN(c2ccccc2)C(=O)/C1=C\c1c(C)[nH]n(-c2ccccc2)c1=O,0 (inactive)
12,COc1cccc(N2CCN(c3c4c(nc5ncnn35)CCC4)CC2)c1,0 (inactive)
13,Cn1c(SCC(=O)c2cc3ccccc3o2)nnc1-c1ccccc1,0 (inactive)
14,CC1(C)CC(=O)c2c(noc2-c2ccccc2)C1,0 (inactive)
15,COc1ccc(C)cc1NC(=O)NCCC1=CCCCC1,0 (inactive)
16,CCCCNC(=S)N=Nc1c(O)n(Cc2ccccc2)c2ccccc12,1 (active)
17,CC1CCCC(NC(=O)Nc2cccs2)C1C (stereo not drawn),0 (inactive)
18,O=C(NC(=S)N1CCCc2ccccc21)c1ccc(Br)cc1,1 (active)
19,CCOc1ccc2nc(NC(=O)C(CC)Sc3nc(C)cc(=O)[nH]3)sc2c1 (stereo not drawn),-1 (active)
20,C=C(C)C1CC=C(C)/C(=N/NC(=O)c2ccc(NC(=O)CCC)cc2)C1 (stereo not drawn),0 (inactive)
21,C/C(=N/NC(=S)Nc1ccccc1)c1ccc2c(c1)OCO2,1 (active)
22,N#CCSc1nc2ccc(N3CCOCC3)cc2c(=O)n1CCc1ccccc1,0 (inactive)
23,O=c1[nH]c(NCCO)nc2c1C1(CCCCC1)Cc1ccccc1-2,0 (inactive)
24,COc1ccc(OC)c(C2C(C(=O)c3cccs3)=C(O)C(=O)N2c2cc(C)on2)c1 (stereo not drawn),-1 (active)
25,COc1cccc(C(=O)NC(=S)N2CCN(c3ccc(C(F)(F)F)cc3[N+](=O)[O-])CC2)c1,1 (active)
26,O=C(c1cccc(F)c1)N1CCN(Cc2ccco2)CC1,0 (inactive)

# — PubChem BioAssay AID623868 (Vanderbilt High Throughput Screening Facility, 2012)
